# Source: PubChem BioAssay
# This is a sample that favours compounds with a hit; in the whole collection about 5.9% have one here.
# ATXN2 expr inh: inhibitors of ATXN2 expression. HEK-293 ATXN2-luciferase reporter, luminescence, 24 h. Potency, µM (doses to about 57 µM), for inactives: top-dose activity change, negative = inhibition, hits mostly inhibitors. hit rate 0.72% among 360,000. AID 1745845; note: % is set by controls: 0 for no effect and ±100 for the full control effect; nearly all actives have a fitted effect of over 55% in size
#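 qHTS (up to 57 uM final) was run with 24 h compound exposure of reporter cells at 37 °C. Each well was multiplexed: SteadyGlo luminescence measured ATXN2-luciferase expression after a fluorogenic Gly-Phe-AFC viability readout (25 uM final).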
# HepG2 viability: kills HepG2 cells in TGF-b inhibitor counter-screen; HepG2 CAGA-GFP viability, ATP luminescence, 18 h; Potency, µM (highest dose often 46.1 µM), without a hit: top-dose activity change, negative = cytotoxicity, hits mostly cytotoxic; hit rate 0.76% among 410,000
#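 CellTiter-Glo luminescence gave cytotoxicity after 18 hours at 37 degrees C. The cells were HepG2 CAGA-GFP in 1% FBS DMEM, stimulated with 500 pg/mL TGF-beta after compound addition. %Activity was normalised to no-cell wells (complete cell-killing) and DMSO (no toxicity), and curves were fitted and classified.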
# KB-V1 cytotox: kills drug-selected multidrug resistant KB-V1 cells; AID 1347076; KB-V1 MDR cells viability, CellTiter-Glo, 72 h; Potency, µM (highest dose often 46.1 µM), hits mostly cytotoxic; hit rate 3.4% among 400,000; note: % is set by controls: 0 for no effect and ±100 for the full control effect; nearly all actives have a fitted effect of over 60% in size
#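 Cytotoxicity via CellTiter-Glo luminescence after 72 h compound exposure at 37 degrees C. Cells: drug-selected KB-V1 line, DMEM phenol-red free plus 10% FBS. Compounds tested at multiple concentrations; normalized data fitted to concentration-effect curves.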
# TGFb inhibitor: inhibitors of TGF-b signaling | HepG2 CAGA-GFP TGF-b/SMAD3 reporter, GFP fluorescence, 18 h; TGF-beta stimulated, 500 pg/mL final | Potency, µM (top dose mostly 46.1 µM), for inactives: top-dose activity, negative = inhibition, hits mostly inhibitors | hit rate 1.2% among 410,000; note: % is set by controls: 0 for no effect and ±100 for the full control effect; nearly all actives have a fitted effect of over 65% in size
#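 TGF-beta reporter screen: HEPG2 CAGA-GFP, 1% FBS, 500 pg/mL TGF-beta final, 18 h; per-cell GFP summed per well; curves fitted and categorized by class.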
# KB-3-1 cytotox: KB-3-1 parental cell cytotoxicity. Potency, µM (doses to about 46.1 µM), hits mostly cytotoxic. hit rate 1.4% among 400,000. KB-3-1 viability, CellTiter-Glo ATP luminescence, 72 h; note: % is set by controls: 0 for no effect and ±100 for the full control effect; nearly all actives have a fitted effect of over 60% in size
#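 Multi-concentration cytotoxicity screen in KB-3-1 cells grown in DMEM lacking phenol red with 10% FBS. After 72 h at 37 °C with compound, ATP-dependent luminescence was recorded.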
# ATXN viability: cell viability loss in ATXN counter-screen; S2 cells (HEK-293 line with an ATXN2-luciferase reporter) viability, CellTiter-Fluor protease fluorescence, 24 h; Potency, µM (highest dose often 56.7 µM), hits mostly cytotoxic; hit rate 0.49% among 400,000; AID 651635; note: nearly all actives have a fitted effect of over 40% in size
# The depositor's hits bear a star; i = inactive; ? = inconclusive; nt = no result given; ! = not confirmed by another sample; [ ] = remark or other dose. Calls come from the whole dose curve; as a rule, active = well fitted curve in the direction sought with a large enough effect; inconclusive = small, poorly fitted or top-dose-only effect, or another doubt; inactive = no such curve, though single readings can be large; an effect the other way counts as inactive or inconclusive. Potency is the fitted concentration of half-maximal effect.
SMILES,ATXN2 expr inh,HepG2 viability,KB-V1 cytotox,TGFb inhibitor,KB-3-1 cytotox,ATXN viability
CCCn1c(CCC(=O)Nc2ccc(C)c(Cl)c2)nc2cccnc21,-38%,-20%,i,0%,i,?
CCCN1C(=O)/C(=C/c2ccc(C)s2)SC1=Nc1ccc(OC)cc1,-10%,-4%,?,3%,i,i
COc1cc(C#Cc2c(-c3cncn3C)n(C)c3ccc(-c4cnc(N5CCOCC5)nc4)cc23)cc(OC)c1,?,-16%,i,-19%,i,i
O=C(Cn1cc(S(=O)(=O)Cc2ccccc2F)c2ccccc21)Nc1ccc(F)c(Cl)c1,nt,-62%,?,?,?,nt
COC(=O)c1ccc(NC(=O)Nc2ccc(F)cc2)cc1,21%,-2%,i,-4%,i,i
CCOC(=O)C1=C[C@]2(CC)CCCN3CCc4c(n1c1ccccc41)[C@@H]32,31µM*!,-6%,?,3%,i,?
Cc1sc2nc(C(C)C)nc(SCC(=O)N3c4ccccc4CC3C)c2c1C (centres undefined),61%,-2%,18µM*,0%,i,i
CSc1ccc(C2c3c(-c4ccccc4O)n[nH]c3C(=O)N2Cc2ccncc2)cc1 (centres undefined),0%,-31%,i,?,13µM*,nt
O=C(NC1CCCC1)C(c1ccncc1)N(Cc1ccccc1)C(=O)c1ccc(-c2ccccc2)[nH]1 (centres undefined),-6%,-7%,?,?,?,i
N#CC(C#N)=C1C=CC=CN1/C(=C\c1ccccc1Cl)C(=O)c1ccccc1,13µM*,7.1µM*,?,3.2µM*,?,?
CCC1CN(Cc2cccc3nccnc23)Cc2cc(OC)ccc2O1 (centres undefined),nt,nt,nt,nt,nt,i
CS(=O)(=O)c1ccc(Nc2nc(C(N)Cc3ccc(C(F)(F)F)cc3)cs2)cc1 (centres undefined),?,-55%,?,?,?,i
CCOc1ccc(C(C(=O)NCC2CCCO2)N(C(=O)c2snc(C(N)=O)c2N)c2ccc(F)cc2)cc1 (centres undefined),-7%,-4%,i,1%,i,i
O=C(Nc1cccc(Cl)c1)c1c(NC(=O)C(F)(F)F)sc2c1CCCC2,-45%,11µM*,12µM*,?,?,?
COC(=O)c1cc(=O)n(CCc2ccccc2F)c(=Nc2ccc(F)c(Cl)c2)s1,27µM*,-93%,i,?,?,nt
O=C(c1ccc([N+](=O)[O-])s1)N1CCN(c2cccc(Cl)c2)CC1,-25%,-98%,16µM*,11µM*,?,?
CCOC(=O)c1c(C)c(-c2ccccc2)n(CC(=O)NCc2cccc(OC)c2)c1C,3%,-24%,i,-23%,i,i
CCOc1ccc(NC(=O)c2ccc3c(c2)CCN3S(=O)(=O)c2ccc(Cl)cc2)cc1,-14%,1%,i,0%,i,?
CCOc1ccc(NCc2cccn2-c2nnc(N3CCC(C(=O)NCCCN4CC(C)CC(C)C4)CC3)s2)cc1 (centres undefined),32µM*,-87%,i,?,i,?
Cc1nc2c(-c3ccccc3)c(C)nn2c(C)c1CCC(=O)N1CCN(c2ccc(F)cc2)CC1,9%,0%,i,?,i,i
Cc1ccc(NC(=O)c2cccc(S(=O)(=O)N3CCN(c4ccc(F)cc4)CC3)c2)nc1,-19%,-19%,?,?,16µM*,i
CCN1CCCC1CNC(=O)c1cnn(-c2ncc(C)c(-c3ccc(F)cc3)n2)c1C(C)C (centres undefined),nt,nt,nt,nt,nt,i
Cc1ccc(S(=O)(=O)N(CC(=O)N2CCN(c3ccccc3F)CC2)C2CCCCC2)cc1,-11%,-15%,4.6µM*,0%,?,i
CC1CCCC(C)N1C(=O)COC(=O)Cc1ccc(Cl)cc1 (centres undefined),1%,-10%,i,0%,i,i
COc1ccc(-c2cc(C(=O)N3CCN(c4ccccn4)CC3)c3ccccc3n2)cc1,-35%,-31%,i,?,i,?
Cc1cccc(C)c1Nc1c(-c2ccccn2)nc2ccccn12,nt,-17%,?,?,i,10µM*
